Targets with a hit are over-represented here; the source holds about 8,800 in all. About 0.5% of all pairs of compound and target were hits. Unmarked numbers belong to inactive results.
compound: C[C@H](Nc1ncnc2nc[nH]c12)c1cc2cccc(Cl)c2c(=O)n1-c1ccccc1 [duvelisib]; assay: log2 fold change, soluble protein after heating vs DMSO (PISA); higher = thermal stabilisation; K562 lysate, 10 uM; active = over 0.2 and 3.5 SD of the protein, either way, in both replicates (recomputed)
Summary of the method: (§1)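 Log-two fold change in thermal stability relative to solvent controls is reported from duplicates. For each sample, crude K562 extract from dounce-homogenised pellets in PBS pH 7.4 with 1 mM MgCl2, at 1 mg/mL protein, was treated with 10 μM compound for 30 min. Aliquots heated for 3 min across 48°C-58°C were pooled, brought to 0.5% NP-40 at 4°C and cleared at 21,000xg for 90 min. The supernatant was quantified by TMTpro 16plex LC-MS/MS with channel sums equalised.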

UniProt Q5VZE5, sequence (Q5VZE5 whole entry, looked up): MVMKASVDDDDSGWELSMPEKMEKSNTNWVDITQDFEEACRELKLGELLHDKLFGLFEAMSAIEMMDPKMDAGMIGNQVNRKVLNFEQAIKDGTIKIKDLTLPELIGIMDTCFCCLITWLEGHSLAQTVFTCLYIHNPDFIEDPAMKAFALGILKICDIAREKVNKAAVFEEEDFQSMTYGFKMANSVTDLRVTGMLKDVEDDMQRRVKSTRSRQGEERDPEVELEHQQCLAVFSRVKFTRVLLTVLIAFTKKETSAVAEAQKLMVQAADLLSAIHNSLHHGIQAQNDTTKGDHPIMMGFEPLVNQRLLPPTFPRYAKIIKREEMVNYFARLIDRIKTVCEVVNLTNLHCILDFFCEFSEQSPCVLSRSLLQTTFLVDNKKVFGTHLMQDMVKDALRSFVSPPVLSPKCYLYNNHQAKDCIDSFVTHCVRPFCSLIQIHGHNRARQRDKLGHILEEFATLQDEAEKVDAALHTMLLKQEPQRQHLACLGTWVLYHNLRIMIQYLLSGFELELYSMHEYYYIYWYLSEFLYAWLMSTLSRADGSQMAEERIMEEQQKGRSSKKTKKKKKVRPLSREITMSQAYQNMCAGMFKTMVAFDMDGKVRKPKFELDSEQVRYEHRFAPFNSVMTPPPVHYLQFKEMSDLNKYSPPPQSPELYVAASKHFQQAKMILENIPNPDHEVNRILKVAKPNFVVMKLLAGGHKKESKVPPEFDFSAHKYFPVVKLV
UniProt Q92621, sequence (Q92621 whole entry, looked up): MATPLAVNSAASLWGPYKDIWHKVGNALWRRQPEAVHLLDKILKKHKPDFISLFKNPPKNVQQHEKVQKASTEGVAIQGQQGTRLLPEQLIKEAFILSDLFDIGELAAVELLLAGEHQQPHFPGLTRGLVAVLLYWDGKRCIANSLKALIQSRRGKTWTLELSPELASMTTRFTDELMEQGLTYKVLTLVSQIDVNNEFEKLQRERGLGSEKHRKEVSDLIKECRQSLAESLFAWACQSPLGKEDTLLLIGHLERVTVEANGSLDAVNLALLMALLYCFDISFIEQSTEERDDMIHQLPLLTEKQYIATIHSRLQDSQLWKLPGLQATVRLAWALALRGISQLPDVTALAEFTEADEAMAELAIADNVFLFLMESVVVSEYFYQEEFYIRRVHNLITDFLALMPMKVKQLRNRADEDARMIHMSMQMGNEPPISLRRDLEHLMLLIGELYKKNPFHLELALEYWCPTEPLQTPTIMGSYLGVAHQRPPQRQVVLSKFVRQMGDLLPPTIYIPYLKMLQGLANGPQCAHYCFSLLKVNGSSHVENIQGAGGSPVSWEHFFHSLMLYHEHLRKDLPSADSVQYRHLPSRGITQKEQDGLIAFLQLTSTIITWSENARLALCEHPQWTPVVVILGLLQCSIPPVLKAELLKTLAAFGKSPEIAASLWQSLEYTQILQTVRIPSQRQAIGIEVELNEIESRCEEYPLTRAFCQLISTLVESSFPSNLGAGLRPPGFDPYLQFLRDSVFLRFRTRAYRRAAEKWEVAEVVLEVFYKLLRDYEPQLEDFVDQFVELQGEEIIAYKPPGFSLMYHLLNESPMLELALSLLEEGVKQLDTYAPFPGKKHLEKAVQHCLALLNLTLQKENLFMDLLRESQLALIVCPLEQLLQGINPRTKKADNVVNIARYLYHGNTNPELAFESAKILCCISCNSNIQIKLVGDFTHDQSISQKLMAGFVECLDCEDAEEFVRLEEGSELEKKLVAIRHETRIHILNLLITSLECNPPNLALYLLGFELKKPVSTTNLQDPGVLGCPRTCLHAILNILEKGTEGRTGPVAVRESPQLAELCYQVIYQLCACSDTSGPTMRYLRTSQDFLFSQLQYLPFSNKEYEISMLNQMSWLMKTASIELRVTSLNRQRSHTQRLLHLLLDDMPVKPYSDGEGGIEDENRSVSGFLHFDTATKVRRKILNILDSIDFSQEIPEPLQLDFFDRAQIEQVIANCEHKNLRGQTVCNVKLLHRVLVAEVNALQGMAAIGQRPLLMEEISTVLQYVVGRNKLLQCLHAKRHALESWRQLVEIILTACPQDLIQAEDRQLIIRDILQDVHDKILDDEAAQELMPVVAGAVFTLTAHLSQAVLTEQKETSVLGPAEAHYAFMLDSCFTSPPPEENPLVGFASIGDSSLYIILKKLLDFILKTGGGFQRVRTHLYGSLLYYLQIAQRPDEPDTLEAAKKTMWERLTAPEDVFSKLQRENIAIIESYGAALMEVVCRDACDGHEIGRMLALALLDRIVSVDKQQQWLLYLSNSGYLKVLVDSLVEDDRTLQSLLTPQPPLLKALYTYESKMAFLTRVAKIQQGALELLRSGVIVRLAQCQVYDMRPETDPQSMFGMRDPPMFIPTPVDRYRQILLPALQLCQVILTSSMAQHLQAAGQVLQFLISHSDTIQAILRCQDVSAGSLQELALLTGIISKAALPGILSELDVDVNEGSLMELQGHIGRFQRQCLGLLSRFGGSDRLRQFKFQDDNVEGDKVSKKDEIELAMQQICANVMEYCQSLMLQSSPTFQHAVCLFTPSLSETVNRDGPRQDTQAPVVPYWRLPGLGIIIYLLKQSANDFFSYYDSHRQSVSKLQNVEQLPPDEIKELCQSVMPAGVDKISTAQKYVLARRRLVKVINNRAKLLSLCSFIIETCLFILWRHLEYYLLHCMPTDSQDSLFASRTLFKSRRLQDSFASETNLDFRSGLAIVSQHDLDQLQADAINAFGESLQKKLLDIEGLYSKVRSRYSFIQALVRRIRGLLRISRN
UniProt Q01968, sequence (Q01968 whole entry, looked up): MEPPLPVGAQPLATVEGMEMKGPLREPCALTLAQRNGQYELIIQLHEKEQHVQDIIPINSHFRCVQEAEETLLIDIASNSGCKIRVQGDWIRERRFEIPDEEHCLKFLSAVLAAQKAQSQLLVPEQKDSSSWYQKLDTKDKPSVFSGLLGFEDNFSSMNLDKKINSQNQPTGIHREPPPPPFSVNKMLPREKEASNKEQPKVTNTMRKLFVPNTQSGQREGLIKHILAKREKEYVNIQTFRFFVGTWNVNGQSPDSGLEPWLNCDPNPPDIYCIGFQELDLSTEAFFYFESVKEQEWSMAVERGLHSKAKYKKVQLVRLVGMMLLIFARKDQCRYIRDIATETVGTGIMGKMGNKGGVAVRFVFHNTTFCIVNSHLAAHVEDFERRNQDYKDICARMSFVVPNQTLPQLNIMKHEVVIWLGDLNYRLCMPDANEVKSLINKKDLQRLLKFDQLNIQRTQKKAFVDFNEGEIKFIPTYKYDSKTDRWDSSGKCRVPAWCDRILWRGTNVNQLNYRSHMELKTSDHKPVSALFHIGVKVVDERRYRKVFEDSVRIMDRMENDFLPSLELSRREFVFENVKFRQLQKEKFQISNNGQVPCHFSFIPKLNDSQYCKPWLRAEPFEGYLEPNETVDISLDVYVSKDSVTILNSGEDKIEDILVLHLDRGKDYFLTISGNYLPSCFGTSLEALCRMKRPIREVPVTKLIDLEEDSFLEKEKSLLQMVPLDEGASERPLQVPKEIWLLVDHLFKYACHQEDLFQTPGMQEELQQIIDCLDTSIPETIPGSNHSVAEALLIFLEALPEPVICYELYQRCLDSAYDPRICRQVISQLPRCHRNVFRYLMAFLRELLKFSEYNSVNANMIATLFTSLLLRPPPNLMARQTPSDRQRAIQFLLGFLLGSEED
UniProt O94776, sequence (O94776 whole entry, looked up): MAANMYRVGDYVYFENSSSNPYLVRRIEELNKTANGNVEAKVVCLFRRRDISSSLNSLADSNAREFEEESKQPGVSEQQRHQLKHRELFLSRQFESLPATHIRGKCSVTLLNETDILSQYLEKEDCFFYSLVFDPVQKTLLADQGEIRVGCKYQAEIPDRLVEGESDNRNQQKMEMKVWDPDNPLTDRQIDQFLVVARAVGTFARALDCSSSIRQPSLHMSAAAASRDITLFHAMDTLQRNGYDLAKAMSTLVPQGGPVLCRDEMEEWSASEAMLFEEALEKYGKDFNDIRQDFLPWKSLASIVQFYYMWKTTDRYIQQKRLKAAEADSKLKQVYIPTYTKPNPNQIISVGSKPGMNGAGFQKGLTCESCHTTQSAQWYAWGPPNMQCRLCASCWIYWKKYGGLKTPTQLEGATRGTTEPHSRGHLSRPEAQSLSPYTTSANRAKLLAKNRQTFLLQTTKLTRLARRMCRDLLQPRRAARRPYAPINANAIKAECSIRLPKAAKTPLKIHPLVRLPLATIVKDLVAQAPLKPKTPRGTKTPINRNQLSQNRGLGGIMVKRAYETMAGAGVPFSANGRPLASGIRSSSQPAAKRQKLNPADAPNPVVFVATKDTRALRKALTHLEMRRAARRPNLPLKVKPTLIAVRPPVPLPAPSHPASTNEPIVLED
UniProt Q9Y639, sequence (Q9Y639 whole entry, looked up): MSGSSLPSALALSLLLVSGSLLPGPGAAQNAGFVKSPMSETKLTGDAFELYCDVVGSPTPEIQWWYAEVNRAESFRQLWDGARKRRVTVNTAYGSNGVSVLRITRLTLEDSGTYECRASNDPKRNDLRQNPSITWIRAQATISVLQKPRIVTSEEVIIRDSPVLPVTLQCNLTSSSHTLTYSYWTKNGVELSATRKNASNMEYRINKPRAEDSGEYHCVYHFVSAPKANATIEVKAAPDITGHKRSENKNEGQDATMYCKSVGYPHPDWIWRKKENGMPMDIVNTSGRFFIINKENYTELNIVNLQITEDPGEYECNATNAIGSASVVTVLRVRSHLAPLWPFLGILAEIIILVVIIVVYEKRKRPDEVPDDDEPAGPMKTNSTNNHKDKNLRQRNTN
UniProt Q6N063, sequence (Q6N063 whole entry, looked up): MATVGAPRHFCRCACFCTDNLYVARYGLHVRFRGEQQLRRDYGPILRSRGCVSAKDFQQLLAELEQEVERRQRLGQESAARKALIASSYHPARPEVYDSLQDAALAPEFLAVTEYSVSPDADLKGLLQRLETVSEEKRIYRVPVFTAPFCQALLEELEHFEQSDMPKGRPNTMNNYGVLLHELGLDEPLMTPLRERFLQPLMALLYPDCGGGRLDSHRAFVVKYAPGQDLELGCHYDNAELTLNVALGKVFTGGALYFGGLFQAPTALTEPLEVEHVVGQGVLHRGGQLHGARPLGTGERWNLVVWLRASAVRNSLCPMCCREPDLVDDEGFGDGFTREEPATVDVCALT

| Target | log2 fold change |
| --- | --- |
| OGFOD2 (UniProt Q6N063) | 0.045 |
| MTA2 (UniProt O94776) | 0 |
| NDC1 (UniProt Q9BTX1) | -0.044 |
| OLA1 (UniProt Q9NTK5) | 0.007 |
| OCRL (UniProt Q01968) | -0.013 |
| NCAPG2 (UniProt Q86XI2) | -0.052 |
| NUP133 (UniProt Q8WUM0) | -0.01 |
| NCKAP1L (UniProt P55160) | 0.02 |
| MRPL53 (UniProt Q96EL3) | 0 |
| MRPS12 (UniProt O15235) | -0.022 |
| NDUFS1 isoform 2 (UniProt P28331) | -0.01 |
| NCOR2 (UniProt C9J0Q5) | -0.014 |
| NUP205 (UniProt Q92621) | -0.008 |
| MTOR (UniProt P42345) | 0.021 |
| NF1 (UniProt P21359) | -0.001 |
| ORC5 (UniProt O43913) | -0.016 |
| OSBP2 (UniProt Q969R2) | 0.116 |
| PANK2 (UniProt Q9BZ23) | -0.126 |

| Target | log2 fold change |
| --- | --- |
| MYCBP2 (UniProt O75592) | 0.023 |
| NPTN (UniProt Q9Y639) | 0.049 |
| NNT (UniProt Q13423) | 0.039 |
| OAT (UniProt P04181) | -0.025 |
| MTHFD1, A0A384N5Y3 | 0.015 |
| NIPBL (UniProt Q6KC79) | 0 |
| NBEAL2 (UniProt Q6ZNJ1) | 0.04 |
| N4BP2 (UniProt Q86UW6) | 0.028 |
| NFKBIE (UniProt O00221) | 0.03 |
| MTA3 (UniProt Q9BTC8) | 0.001 |
| NFATC4 isoform 2 (UniProt Q14934) | -0.006 |
| NAA35 (UniProt Q5VZE5) | -0.007 |
| OPA1 isoform 2 (UniProt O60313) | -0.002 |
| NAA30 (UniProt Q147X3) | -0.037 |
| MYO1C (UniProt O00159) | 0.075 |
| NUF2 (UniProt Q9BZD4) | -0.019 |
| NCAPH (UniProt Q15003) | 0.046 |

compound: Cc1cc(Nc2cc(CN3CCOCC3)c3nc(C)c(Cc4ccc(Cl)cc4F)n3n2)n[nH]1 [gandotinib]; assay: as above
Summary of the method: as §1

| Target | log2 fold change |
| --- | --- |
| OGFOD2 (UniProt Q6N063) | -0.016 |
| MTA2 (UniProt O94776) | -0.033 |
| NDC1 (UniProt Q9BTX1) | 0.185 |
| OLA1 (UniProt Q9NTK5) | -0.035 |
| OCRL (UniProt Q01968) | -0.009 |
| NCAPG2 (UniProt Q86XI2) | -0.011 |
| NUP133 (UniProt Q8WUM0) | 0.251 (active) |
| NCKAP1L (UniProt P55160) | 0.025 |
| MRPL53 (UniProt Q96EL3) | -0.04 |
| MRPS12 (UniProt O15235) | -0.022 |
| NDUFS1 isoform 2 (UniProt P28331) | -0.006 |
| NCOR2 (UniProt C9J0Q5) | -0.055 |
| NUP205 (UniProt Q92621) | -0.143 |
| MTOR (UniProt P42345) | -0.079 |
| NF1 (UniProt P21359) | -0.108 |
| ORC5 (UniProt O43913) | -0.113 |
| OSBP2 (UniProt Q969R2) | 0.194 |
| PANK2 (UniProt Q9BZ23) | 0.077 |

| Target | log2 fold change |
| --- | --- |
| MYCBP2 (UniProt O75592) | 0.054 |
| NPTN (UniProt Q9Y639) | 0.003 |
| NNT (UniProt Q13423) | -0.445 (active) |
| OAT (UniProt P04181) | 0.063 |
| MTHFD1, A0A384N5Y3 | -0.087 |
| NIPBL (UniProt Q6KC79) | -0.094 |
| NBEAL2 (UniProt Q6ZNJ1) | -0.157 |
| N4BP2 (UniProt Q86UW6) | 0.014 |
| NFKBIE (UniProt O00221) | -0.02 |
| MTA3 (UniProt Q9BTC8) | -0.013 |
| NFATC4 isoform 2 (UniProt Q14934) | 0.04 |
| NAA35 (UniProt Q5VZE5) | -0.042 |
| OPA1 isoform 2 (UniProt O60313) | -0.248 (active) |
| NAA30 (UniProt Q147X3) | 0.012 |
| MYO1C (UniProt O00159) | -0.036 |
| NUF2 (UniProt Q9BZD4) | -0.103 |
| NCAPH (UniProt Q15003) | -0.101 |

compound: Cc1cc(Nc2cc(N3CCN(C)CC3)nc(Sc3ccc(NC(=O)C4CC4)cc3)n2)n[nH]1 [tozasertib]; assay: as above
Summary of the method: as §1

| Target | log2 fold change |
| --- | --- |
| OGFOD2 (UniProt Q6N063) | 0.019 |
| MTA2 (UniProt O94776) | -0.016 |
| NDC1 (UniProt Q9BTX1) | -0.01 |
| OLA1 (UniProt Q9NTK5) | 0.025 |
| OCRL (UniProt Q01968) | 0 |
| NCAPG2 (UniProt Q86XI2) | 0.023 |
| NUP133 (UniProt Q8WUM0) | 0.042 |
| NCKAP1L (UniProt P55160) | 0.018 |
| MRPL53 (UniProt Q96EL3) | 0.016 |
| MRPS12 (UniProt O15235) | 0.048 |
| NDUFS1 isoform 2 (UniProt P28331) | 0.03 |
| NCOR2 (UniProt C9J0Q5) | 0.011 |
| NUP205 (UniProt Q92621) | 0.015 |
| MTOR (UniProt P42345) | 0.018 |
| NF1 (UniProt P21359) | -0.014 |
| ORC5 (UniProt O43913) | -0.023 |
| OSBP2 (UniProt Q969R2) | -0.028 |
| PANK2 (UniProt Q9BZ23) | 0.008 |

| Target | log2 fold change |
| --- | --- |
| MYCBP2 (UniProt O75592) | 0.023 |
| NPTN (UniProt Q9Y639) | 0.007 |
| NNT (UniProt Q13423) | -0.014 |
| OAT (UniProt P04181) | 0.01 |
| MTHFD1, A0A384N5Y3 | 0.028 |
| NIPBL (UniProt Q6KC79) | -0.005 |
| NBEAL2 (UniProt Q6ZNJ1) | 0.02 |
| N4BP2 (UniProt Q86UW6) | -0.032 |
| NFKBIE (UniProt O00221) | 0.07 |
| MTA3 (UniProt Q9BTC8) | -0.008 |
| NFATC4 isoform 2 (UniProt Q14934) | 0.084 |
| NAA35 (UniProt Q5VZE5) | -0.003 |
| OPA1 isoform 2 (UniProt O60313) | 0.03 |
| NAA30 (UniProt Q147X3) | 0.015 |
| MYO1C (UniProt O00159) | 0.014 |
| NUF2 (UniProt Q9BZD4) | 0.023 |
| NCAPH (UniProt Q15003) | 0 |

Reference: the supplement of paper PMC10849652
